# This is a sample that favours compounds with a hit; in the whole collection about 19% have one here.
# TDP1 cell CPT: growth inhibition of DT40 Tdp1-/-;hTDP1 cells with camptothecin (screen for TDP1 inhibitors); Potency, µM (series often up to 46.2 µM), for the others: at the highest dose activity change, negative = growth inhibition, usual class: inhibitors; 420,000 tested, 12% active; AID 686979; chicken DT40 Tdp1-/-;hTDP1 cells + 20 nM CPT, ATP luminescence, 48 h; also: potency is read from the fitted curve at half-maximal effect; % is scaled to controls: 0 for no effect and ±100 for the full control effect; nearly all actives have a fitted effect of over 55% in size
#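 Chicken DT40 Tdp1-/- cells stably complemented with human TDP1 were seeded at 400 cells/well in medium containing 20 nM camptothecin, exposed to pin-transferred compounds, and grown at 37 °C for at least 48 hr. Viability was read as ATP luminescence.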
# HepG2 tox: counter-screen for TGF-b inhibitors: cytotoxicity in HepG2 cells; HepG2 CAGA-GFP viability, ATP luminescence, 18 h; Potency, µM (series often up to 46.1 µM), without a hit: at the highest dose activity change, negative = cytotoxicity, actives largely listed as cytotoxic; 410,000 tested, 0.76% active; AID 588856; also: potency is read from the fitted curve at half-maximal effect
#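 CellTiter-Glo luminescence gave cytotoxicity after 18 hours at 37 degrees C. The cells were HepG2 CAGA-GFP in 1% FBS DMEM, stimulated with 500 pg/mL TGF-beta after compound addition. %Activity was normalised to no-cell wells (complete cell-killing) and DMSO (no toxicity), and curves were fitted and classified.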
# TDP1 block: inhibitors of human tyrosyl-DNA phosphodiesterase TDP1; Q9NUW8; Potency, µM (highest dose often 130 µM), inactives show at the highest dose activity change, negative = inhibition, most hits filed as inhibitors; recombinant TDP1, AlphaScreen DNA substrate cleavage; 350,000 tested, 0.28% active; also: potency is read from the fitted curve at half-maximal effect; % is scaled to controls: 0 for no effect and ±100 for the full control effect; nearly all actives have a fitted effect of over 40% in size
# Target sequence (Q9NUW8 whole entry, looked up): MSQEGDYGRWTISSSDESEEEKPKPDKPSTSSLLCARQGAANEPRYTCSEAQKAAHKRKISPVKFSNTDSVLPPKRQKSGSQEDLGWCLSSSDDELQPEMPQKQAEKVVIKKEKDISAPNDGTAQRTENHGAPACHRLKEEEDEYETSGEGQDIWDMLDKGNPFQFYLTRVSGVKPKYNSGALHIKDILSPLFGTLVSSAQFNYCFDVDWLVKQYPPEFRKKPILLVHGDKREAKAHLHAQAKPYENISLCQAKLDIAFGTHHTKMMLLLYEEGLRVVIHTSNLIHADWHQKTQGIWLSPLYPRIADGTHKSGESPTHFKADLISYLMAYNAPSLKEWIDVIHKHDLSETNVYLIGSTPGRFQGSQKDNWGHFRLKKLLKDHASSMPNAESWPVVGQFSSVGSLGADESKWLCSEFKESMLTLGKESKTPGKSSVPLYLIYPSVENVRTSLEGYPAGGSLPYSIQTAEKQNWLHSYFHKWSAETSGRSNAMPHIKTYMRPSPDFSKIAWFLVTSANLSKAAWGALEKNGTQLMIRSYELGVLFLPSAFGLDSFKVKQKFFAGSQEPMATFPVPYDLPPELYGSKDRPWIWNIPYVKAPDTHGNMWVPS
#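 AlphaScreen read-out: signal falls as enzyme removes the 3' tyrosine-FITC from a 5'-biotinylated DNA oligo (15 nM, 5 min, RT). Enzyme was E. coli-made recombinant Tdp1 at 1 nM, exposed to compound for 15 min beforehand; beads 10 ug/ml, 10 min.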
# DT40 TDP1 no CPT: qHTS for Inhibitors of human tyrosyl-DNA phosphodiesterase 1 (TDP1): qHTS in cells in absence of CPT; 420,000 tested, 15% active; DT40 Tdp1-/- hTDP1 cells, no CPT, ATP luminescence, 48 h; AID 686978, 2013; Potency, µM (top dose mostly 46.2 µM), for inactives: at the highest dose activity change, negative = growth inhibition, actives largely listed as inhibitors; also: potency is read from the fitted curve at half-maximal effect; % is scaled to controls: 0 for no effect and ±100 for the full control effect; nearly all actives have a fitted effect of over 55% in size
#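 Growth kinetics read by CellTiter-Glo luminescence after ≥48 hr at 37 °C. Cells: DT40 Tdp1-/- stably carrying human TDP1, 400 per well, compound exposure in the absence of CPT (DMSO vehicle).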
# IL1B secr inh: inflammasome signaling inhibition, IL-1 beta readout | THP-1 LPS/ATP IL-1B secretion, AlphaLISA, 16 h; active compounds read low | activity change, % at 57.5 µM | 360,000 tested, 4.7% active | AID 743279; in the data active = activity change below about -50%; inconclusive = mostly about -30% to -49%; also: % is scaled to controls: 0 for no effect and ±100 for the full control effect
#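 Secreted IL-1B measured by AlphaLISA bead assay after 16 h compound exposure of THP-1 cells; compounds (final up to 57.5 uM) added 1 h before LPS (250 ng/mL) and ATP (1.25 mM) stimulation; lower signal means less secretion.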
# TGFb SMAD3 inh: blocks TGF-b signaling. Potency, µM (titrated, usually from 46.1 µM), inactives show top-dose activity, negative = inhibition, actives largely listed as inhibitors. HepG2 CAGA-GFP TGF-b/SMAD3 reporter, GFP fluorescence, 18 h; TGF-beta stimulated, 500 pg/mL final. 410,000 tested, 1.2% active; also: potency is read from the fitted curve at half-maximal effect; % is scaled to controls: 0 for no effect and ±100 for the full control effect; nearly all actives have a fitted effect of over 65% in size
#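 Per well, imaged GFP fluorescence of HEPG2 CAGA-GFP cells gives the signal; cells get compound, then TGF-beta (500 pg/mL final), 18 h at 37 degrees C; %Activity versus -TGF-beta and +DMSO controls.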
# An asterisk follows results filed as active; u = inconclusive; x = no result given; [ ] = dose if it differs, or a comment. Unless noted, calls follow the shape of the dose curve; as a rule, active = well fitted curve in the direction sought with a large enough effect; inconclusive = small, poorly fitted or top-dose-only effect, or another doubt; inactive = no such curve, though single readings can be large; an effect the other way counts as inactive or inconclusive.
SMILES,TDP1 cell CPT,HepG2 tox,TDP1 block,DT40 TDP1 no CPT,IL1B secr inh,TGFb SMAD3 inh
O=C(C[C@H]1C[C@H](C(=O)N2CCCCC2)[C@@]2(CCc3ccccc3)c3[nH]c4ccc(Cl)cc4c3CCN2C1=O)NCCc1ccccn1,u,3%,2%[56.1 µM],18µM*,0,-23%
O=[N+]([O-])c1cccc(-c2c(-c3ccccc3)ncc3cc(F)ccc23)c1,8.2µM*,-30%,4%,21µM*,20,u
COc1ccc(-c2cc(C(=O)Nc3cccnc3)c3ccccc3n2)cc1OC,23µM*,-63%,1%,23µM*,12,5%
Cc1ccc(CCC(=O)Nc2ccc(N(C)C)cc2)o1,16µM*,-37%,x,u,-6,-16%
COc1ccc(Nc2nc(-c3sc(C)nc3C)cs2)c(OC)c1,6.5µM*,3%,12%,8.2µM*,-14,14%
O=C(c1ccccc1Br)N1CCC(c2nc3ccccc3s2)CC1,u,-47%,-5%,29µM*,-17,u
COC(=O)c1ccc(Cl)c(NC(=O)C2CCN(S(=O)(=O)Cc3ccccc3)CC2)c1,-24%,-12%,6%,-14%,x,19%
CCCNC(=O)c1ccc(N2CCC3(CC2)CC(c2ccccc2)=NO3)c(NC(=O)c2cccc(OC)c2)c1,u,-3%,x,13µM*,8,6%
CCOc1cccc(C(=O)Nc2ccc(NC(=O)c3ccc(Br)cc3)cc2)c1,-21%,-1%,-4%[12.3 µM],-3%,x,0%
COc1cc(OC)c2c(-c3cccc(-c4ccc(OC(F)(F)F)cc4)c3)cc(=O)oc2c1,u,-56%,1%[56.1 µM],u,21,u
COc1ccc(N(CC(=O)N2CCN(c3ccccc3F)CC2)S(=O)(=O)c2ccc(C)cc2)cc1,u,-15%,2%,u,-8,6%
O=C(c1cc(C(F)(F)F)cc(C(F)(F)F)c1)N1CCC[C@@]2(CCN(c3ccncc3)C2)C1,-29%,x,x,u,x,x
CN1c2ccc(Cl)cc2C(=O)NC1c1ccc([N+](=O)[O-])s1 (centres undefined),21µM*,-64%,0%,23µM*,-6,u
Cc1c(Cl)cccc1NC(=O)Nc1c[nH]c(=O)[nH]c1=O,-3%,1%,0%,-1%,x,11%
O=C(N/N=C\c1c(O)ccc2ccccc12)c1cncc(Br)c1,1.6µM*,-14%,0%,0.82µM*,204,53%
CCCCCCCCOC(=O)CCc1c(C)[nH]c(=S)[nH]c1=O,u,-21%,3%,-13%,-11,-2%
COC(=O)N/N=C/C1=CCC2CC1C2(C)C (centres undefined),4%,5%,7%,-5%,-14,-4%
O=C(CCC1N=C2c3ccccc3N=C(SCC(=O)Nc3cccc(Cl)c3)N2C1=O)NCc1ccco1 (centres undefined),u,-45%,-2%[12.3 µM],u,x,-7%
O=c1[nH]c(O)c(/C=C2\C=Nc3ccc(Br)cc32)[nH]1,-2%,1%,2%,-9%,u,u
CC(=O)Nc1ccc(C)cc1-c1nc2ccccc2n(CC(=O)Nc2cc(Cl)ccc2C)c1=O,u,7%,6%,1%,x,-18%

# Bioassay records: PubChem, National Center for Advancing Translational Sciences (NCATS)
